# Test results: PubChem BioAssay (Tox21)
# Several values for one entry are separate records, joined by “and”; a condition that tells them apart may be missing. Equal entries are not always repeated. Records with an inconclusive call do not appear. Where a structure was tested more than once in an assay, its records may differ in their call. Activity calls are given as the source filed them. The call rests on the fitted dose curve; in most records, active means well fitted cell-killing curve with a large enough effect in the repeat runs; inconclusive means weak or mixed curves, or effect the other way; inactive means flat fitted curve, though single readings scatter.
# Test: Human pregnane X receptor (PXR) small molecule agonists, qHTS cell viability counter screen (AID 1346977); further: nearly all actives have a fitted effect of over 50% in size
# Settings: PXR-Luc HepG2 viability, CellTiter-Fluor, 24 h; series mostly up to 92.4 µM; activity change, negative = cytotoxicity: at the top concentration
# From the text: U.S. Tox21 Program National Center for Advancing Translational Sciences [NCATS] NIH Chemical Genomics Center [NCGC] U.S. Environmental Protection Agency [EPA] National Institutes of Environmental Health Sciences [NIEHS] National Toxicology Program [NTP] U.S. Food and Drug Administration [FDA] Tox21 Assay Overview: The human pregnane X receptor (hPXR) regulates the expression of several drug metabolizing enzymes and induction of these proteins is a major mechanism for developing drug resistance in cancer. One such key enzyme catalyzing the drug metabolism is cytochrome P450 3A4 (CYP3A4). Changes in CYP3A4 expression affect drug metabolism, thereby reducing the therapeutic efficacy and altering toxicological response to a drug and which finally causes adverse drug interaction. To screen Tox21 libraries for compounds that activate hPXR-mediated CYP3A4 gene expression, PXR-Luc HepG2 cells were used. Also cytotoxicity of the compounds was tested in parallel by measuring the cell viability using CellTiter-Fluor assay system in the same wells.
# Tox21 Assay Protocol Summary: PXR-Luc HepG2 cells were dispensed at 2,000 per well in 5uL of assay medium containing 5% charcoal-stripped FBS into white solid bottom 1536-well plates (Corning Life Sciences, Corning, NY) using a Multidrop Combi (Thermo Scientific, Waltham, MA) dispenser. The assay plates were incubated at 37 C and 5% CO2 for 5hr, and then 23nL of compounds dissolved in DMSO and positive control were transferred using a Pintool station (Wako, San Diego, CA). The assay plates were incubated at 37C and 5% CO2 for 24hr. For cytotoxicity read, after 23hr incubation at 37C, 1uL CellTiter-Fluor reagent (Promega Corporation, Madison, WI) was added to each well of the assay plates using Flying Reagent Dispenser (FRD, Aurora Discovery, San Diego, CA). After 1hr incubation at 37C and 5% CO2, the fluorescence signal was quantified using a ViewLux plate reader (PerkinElmer, Shelton, CT).
# On the % scale 0 is the no-effect control and ±100 the full control effect; potency means the concentration at half of the fitted maximal effect.
SMILES,"activity change, negative = cytotoxicity",Potency
CC(C)(O)CCC(C)(C)O,4.78% (inactive),–
CC(C)C(=O)c1c(C(C)C)nn2ccccc12,6.87% [at 42.5 µM] (inactive),–
COC(c1ccccc1)(c1ccccc1)[C@H](Oc1nc(C)cc(C)n1)C(=O)O,8.48% [at 42.5 µM] (inactive),–
CC(=O)CC(C)=O,2.01% (inactive),–
CC[C@@H](N)CO,7.08% (inactive),–
NCCCCCC(=O)O,-0.707% [at 42.5 µM] (inactive),–
OCC(CO)N[C@H]1C[C@](O)(CO)[C@@H](O)[C@H](O)[C@H]1O,7.4% [at 42.5 µM] (inactive),–
c1cc(C(c2ccc(OCC3CO3)cc2)C(c2ccc(OCC3CO3)cc2)c2ccc(OCC3CO3)cc2)ccc1OCC1CO1 (stereo not given),–,inactive
Nc1nc2ccccc2[nH]1,–,inactive
CC(C)(C)NC(=O)[C@@H]1CN(Cc2cccnc2)CCN1C[C@@H](O)C[C@@H](Cc1ccccc1)C(=O)N[C@H]1c2ccccc2C[C@H]1O,–,inactive
C=C(C)C(=O)O,–,inactive
Nc1nc(=S)c2[nH]cnc2[nH]1,–,inactive
Cc1occc(=O)c1OC(=O)C(C)C,1.36% (inactive),–
CCCCC/C=C/CC1CC(=O)OC1=O (stereo not given),19.9% (inactive),–
CCc1cc(C(C)(C)C)c(O)c(C(C)(C)C)c1,–,inactive
O=c1n(CC2CO2)c(=O)n(CC2CO2)c(=O)n1CC1CO1 (stereo not given),–,50.1 µM (active) and 54.5 µM (active)
O=C(O)c1cccc(C(=O)O)c1,–,inactive
O=C1NCC2(CCN(CCc3ccccc3)CC2)O1,-2.5% [at 42.5 µM] (inactive),–
O=C1CC2(CCCC2)CC(=O)N1CCCCN1CCN(c2ncccn2)CC1,-2.95% [at 42.5 µM] (inactive),–
NC(Cc1ccc(Cl)cc1)C(=O)O (stereo not given),6.84% [at 0.349 µM] (inactive),–

SMILES,"activity change, negative = cytotoxicity",Potency
CCn1c2ccccc2c2cc(N)ccc21,-0.915% (inactive),–
CCCCCCCCCCCCCC[P+](CCCC)(CCCC)CCCC,–,6.31 µM (active) and 13.7 µM (active)
CNC1(C)C2CCC(C2)C1(C)C (stereo not given),8.45% [at 42.5 µM] (inactive),–
COc1cc(C(=S)N2CCOCC2)ccc1O,0.931% [at 42.5 µM] (inactive),–
CCC(=O)/C=C/C1C(C)=CCCC1(C)C (stereo not given),–,inactive
O=C(O)c1cc(Cl)cc(Cl)c1,0.722% (inactive),–
COC(=O)c1cccc(C(=O)OC)c1,–,inactive
C=C(C)C1CC=C(C)C(OC(C)=O)C1 (stereo not given),–,inactive
CCN(CC)c1ccc2c(C)cc(=O)oc2c1,–,inactive
O=C1Nc2ccccc2C1(c1ccc(O)cc1)c1ccc(O)cc1,–,inactive
O=C(O)CCc1ccccc1,6.24% (inactive),–
CC(C)(C)c1ccc(O)c(C(C)(C)C)c1,-40.5% (inactive),–
CCCCCCCCCCCCc1ccccc1O,–,47.9 µM (active) and 30.6 µM (active)
COC(=O)[C@H]1[C@H]2C[C@@H]3c4[nH]c5cc(OC)ccc5c4CCN3C[C@H]2C[C@@H](OC(=O)c2cc(OC)c(OC)c(OC)c2)[C@@H]1OC,–,39.7 µM (active) and inactive
c1ccc2n[nH]nc2c1,–,inactive
CC[C@]1(O)C[C@@H]2CN(CCc3c([nH]c4ccccc34)[C@@](C(=O)OC)(c3cc4c(cc3OC)N(C)[C@H]3[C@@](O)(C(=O)OC)[C@H](OC(C)=O)[C@]5(CC)C=CCN6CC[C@]43[C@@H]65)C2)C1,–,15 µM (active) and 26.6 µM (active)
CN1C(=O)c2ccc([N+](=O)[O-])cc2C1=O,-1.49% (inactive),–
CCn1cc(C(=O)O)c(=O)c2cc(F)c(N3CCNC(C)C3)c(F)c21 (stereo not given),4.96% [at 42.5 µM] (inactive),–
COc1ccc(Cc2cnc(N)nc2N)cc1OC,2.12% [at 42.5 µM] (inactive),–
COc1nc(C)nc(Cl)c1NC1=NCCN1,-0.922% [at 42.5 µM] (inactive),–
